Test in all cases: DAPPL (digital affinity profiling via proximity ligation, sequencing); 10 mM Tris-HCl pH 7.5, 50 mM NaCl, 1 mM DTT, 4% glycerol, room temperature, 30 min; GST-TFs on glutathione beads, 16-mer random dsDNA library, 0.1% formaldehyde crosslink after washing; high values mean tight binding
Common to all, as to conditions: protein: recombinant; tags: N-terminal GST; dsDNA, one strand shown

One test deals with T1, GABPA (Homo sapiens, UniProt Q06546 1-454).
T1 sequence: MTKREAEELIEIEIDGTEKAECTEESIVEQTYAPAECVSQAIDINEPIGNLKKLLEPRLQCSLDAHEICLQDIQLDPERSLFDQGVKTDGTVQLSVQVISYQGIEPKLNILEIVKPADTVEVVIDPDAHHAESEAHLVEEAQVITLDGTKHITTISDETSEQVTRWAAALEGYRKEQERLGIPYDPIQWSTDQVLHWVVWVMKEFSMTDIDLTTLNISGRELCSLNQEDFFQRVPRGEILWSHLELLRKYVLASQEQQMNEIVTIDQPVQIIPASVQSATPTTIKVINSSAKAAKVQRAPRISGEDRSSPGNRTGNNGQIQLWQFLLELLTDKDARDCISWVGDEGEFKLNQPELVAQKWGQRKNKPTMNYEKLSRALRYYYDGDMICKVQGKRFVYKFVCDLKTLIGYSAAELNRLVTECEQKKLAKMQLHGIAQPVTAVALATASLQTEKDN
The essentials:
(§1)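 A tag-only sample was pooled with DNA-barcoded human transcription factors that had been expressed in yeast as GST fusions and captured on glutathione beads. The pools were incubated for 30 min at room temperature with 200 nmole of a random double-stranded 16-mer DNA library in Tris/NaCl/DTT/glycerol buffer, then washed, crosslinked with 0.1% formaldehyde, proximity-ligated (BsaI/T4 ligase, 1 h, 37 °C), PCR-amplified and sequenced on an Illumina NextSeq500. Binding signal is each hexamer's read frequency for a factor divided by its frequency for the tag-only sample.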

A further test addresses T2, ERG (Homo sapiens, UniProt P11308 1-479).
T2 sequence: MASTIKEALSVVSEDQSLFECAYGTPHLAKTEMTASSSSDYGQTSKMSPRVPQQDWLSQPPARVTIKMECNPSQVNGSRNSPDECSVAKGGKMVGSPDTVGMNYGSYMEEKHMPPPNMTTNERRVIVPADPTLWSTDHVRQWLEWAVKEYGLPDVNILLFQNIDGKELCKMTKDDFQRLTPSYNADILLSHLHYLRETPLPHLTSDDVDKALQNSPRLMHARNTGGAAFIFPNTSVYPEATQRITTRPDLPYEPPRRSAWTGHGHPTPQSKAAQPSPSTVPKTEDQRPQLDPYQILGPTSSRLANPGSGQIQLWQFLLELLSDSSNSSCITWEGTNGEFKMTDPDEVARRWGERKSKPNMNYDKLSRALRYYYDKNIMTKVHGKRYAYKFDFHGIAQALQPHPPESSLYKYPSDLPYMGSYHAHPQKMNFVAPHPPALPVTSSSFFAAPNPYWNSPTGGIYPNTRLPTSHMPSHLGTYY
The essentials:
as §1

The next test addresses ELF1 (Homo sapiens, UniProt P32519 1-619). The essentials:
as §1

The next test has as its target ETV5 (Homo sapiens, UniProt P41161 1-510). In outline:
as §1

Another test concerns the target T3, SPIC (Homo sapiens, UniProt Q8N5J4 1-248).
T3 sequence: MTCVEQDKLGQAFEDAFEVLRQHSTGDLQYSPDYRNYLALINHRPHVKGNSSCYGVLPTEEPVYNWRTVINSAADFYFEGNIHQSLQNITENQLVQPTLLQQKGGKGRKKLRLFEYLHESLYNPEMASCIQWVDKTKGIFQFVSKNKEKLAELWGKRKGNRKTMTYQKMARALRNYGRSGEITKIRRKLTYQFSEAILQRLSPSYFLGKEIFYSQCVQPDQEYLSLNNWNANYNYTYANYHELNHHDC
In outline:
as §1

The target of a further test is ELF4 (Homo sapiens, UniProt Q99607 1-663). In outline: as §1
The target in the next test is T4, ELK4 (Homo sapiens, UniProt P28324-2 1-405).
T4 sequence: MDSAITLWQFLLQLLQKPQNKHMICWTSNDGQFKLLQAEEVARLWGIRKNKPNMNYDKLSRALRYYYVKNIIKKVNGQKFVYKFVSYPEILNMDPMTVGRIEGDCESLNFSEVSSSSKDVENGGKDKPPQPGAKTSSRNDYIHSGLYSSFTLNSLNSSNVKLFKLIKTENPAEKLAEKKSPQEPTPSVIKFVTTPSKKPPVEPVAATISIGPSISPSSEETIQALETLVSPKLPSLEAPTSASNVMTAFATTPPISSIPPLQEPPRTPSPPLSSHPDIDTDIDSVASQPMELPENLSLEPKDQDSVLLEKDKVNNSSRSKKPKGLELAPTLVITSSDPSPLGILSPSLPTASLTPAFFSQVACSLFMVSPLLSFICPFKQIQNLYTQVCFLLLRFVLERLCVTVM
In outline:
as §1

For the next test, the target named is T5, ELK1 (Homo sapiens, UniProt P19419 1-428).
T5 sequence: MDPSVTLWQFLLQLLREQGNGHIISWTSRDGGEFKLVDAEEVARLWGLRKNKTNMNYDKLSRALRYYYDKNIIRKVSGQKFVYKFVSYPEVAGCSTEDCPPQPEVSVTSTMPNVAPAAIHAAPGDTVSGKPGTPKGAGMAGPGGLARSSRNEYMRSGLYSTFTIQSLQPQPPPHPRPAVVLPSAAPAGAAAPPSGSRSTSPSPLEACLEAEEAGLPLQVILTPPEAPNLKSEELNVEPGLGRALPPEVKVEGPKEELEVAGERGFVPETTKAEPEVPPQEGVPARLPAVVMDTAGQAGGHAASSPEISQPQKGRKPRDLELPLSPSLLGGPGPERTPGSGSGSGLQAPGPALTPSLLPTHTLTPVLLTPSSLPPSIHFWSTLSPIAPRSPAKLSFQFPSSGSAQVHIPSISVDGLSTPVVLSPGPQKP
In outline: as §1

For a further test, the target named is T6, EHF (Homo sapiens, UniProt Q9NZC4 1-300).
T6 sequence: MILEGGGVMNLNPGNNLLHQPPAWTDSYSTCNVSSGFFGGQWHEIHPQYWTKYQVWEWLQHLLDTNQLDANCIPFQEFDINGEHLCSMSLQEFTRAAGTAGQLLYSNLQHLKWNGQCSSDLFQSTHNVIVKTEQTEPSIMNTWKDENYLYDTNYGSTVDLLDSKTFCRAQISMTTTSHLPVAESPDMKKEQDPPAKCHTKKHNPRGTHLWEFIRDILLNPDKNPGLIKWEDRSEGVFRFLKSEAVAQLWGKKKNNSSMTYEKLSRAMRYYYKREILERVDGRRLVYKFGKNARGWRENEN
In outline: as §1

Another test concerns the target SPIB (Homo sapiens, UniProt Q01892 1-262). In outline: as §1
The target of a further test is T7, ELF3 (Homo sapiens, UniProt P78545 1-371).
T7 sequence: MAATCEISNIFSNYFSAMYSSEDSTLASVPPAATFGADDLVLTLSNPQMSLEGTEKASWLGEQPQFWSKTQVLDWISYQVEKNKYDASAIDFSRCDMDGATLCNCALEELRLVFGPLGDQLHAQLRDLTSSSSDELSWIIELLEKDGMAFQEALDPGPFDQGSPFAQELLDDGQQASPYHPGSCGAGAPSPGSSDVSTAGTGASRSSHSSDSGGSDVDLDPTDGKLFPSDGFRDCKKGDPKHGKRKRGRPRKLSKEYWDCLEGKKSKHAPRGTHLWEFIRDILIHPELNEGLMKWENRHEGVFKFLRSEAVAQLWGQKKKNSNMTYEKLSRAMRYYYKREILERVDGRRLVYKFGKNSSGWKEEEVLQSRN
In outline: as §1

A further test deals with T8, ERF (Homo sapiens, UniProt P50548 1-548).
T8 sequence: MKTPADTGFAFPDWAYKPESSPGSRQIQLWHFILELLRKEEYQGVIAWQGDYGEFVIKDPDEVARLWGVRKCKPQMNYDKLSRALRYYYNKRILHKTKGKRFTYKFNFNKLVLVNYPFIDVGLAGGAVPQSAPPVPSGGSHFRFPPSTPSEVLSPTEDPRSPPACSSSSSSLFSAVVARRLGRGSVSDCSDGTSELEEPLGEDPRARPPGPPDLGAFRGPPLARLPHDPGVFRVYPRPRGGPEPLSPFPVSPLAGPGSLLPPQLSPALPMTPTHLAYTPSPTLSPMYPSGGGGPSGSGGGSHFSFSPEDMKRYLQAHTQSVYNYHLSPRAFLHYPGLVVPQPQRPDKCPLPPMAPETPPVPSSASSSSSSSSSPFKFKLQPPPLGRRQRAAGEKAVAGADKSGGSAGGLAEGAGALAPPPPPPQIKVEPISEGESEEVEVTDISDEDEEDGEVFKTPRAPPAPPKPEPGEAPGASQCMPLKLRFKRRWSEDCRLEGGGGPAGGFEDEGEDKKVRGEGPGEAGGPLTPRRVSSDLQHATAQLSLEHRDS
The essentials: as §1

For another test, the target named is T9, ETV3L (Homo sapiens, UniProt Q6ZN32 1-361).
T9 sequence: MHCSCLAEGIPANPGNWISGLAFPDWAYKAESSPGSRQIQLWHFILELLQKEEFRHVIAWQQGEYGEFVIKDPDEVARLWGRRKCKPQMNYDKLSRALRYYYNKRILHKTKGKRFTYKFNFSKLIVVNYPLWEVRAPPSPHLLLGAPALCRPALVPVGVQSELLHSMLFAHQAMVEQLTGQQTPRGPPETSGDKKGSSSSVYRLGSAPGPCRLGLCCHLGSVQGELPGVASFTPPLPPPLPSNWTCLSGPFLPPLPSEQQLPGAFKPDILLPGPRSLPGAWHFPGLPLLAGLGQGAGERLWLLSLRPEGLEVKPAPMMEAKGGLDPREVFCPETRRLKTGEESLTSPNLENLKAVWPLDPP
The essentials: as §1

The next test concerns the target T10, ETS2 (Homo sapiens, UniProt P15036 1-469).
T10 sequence: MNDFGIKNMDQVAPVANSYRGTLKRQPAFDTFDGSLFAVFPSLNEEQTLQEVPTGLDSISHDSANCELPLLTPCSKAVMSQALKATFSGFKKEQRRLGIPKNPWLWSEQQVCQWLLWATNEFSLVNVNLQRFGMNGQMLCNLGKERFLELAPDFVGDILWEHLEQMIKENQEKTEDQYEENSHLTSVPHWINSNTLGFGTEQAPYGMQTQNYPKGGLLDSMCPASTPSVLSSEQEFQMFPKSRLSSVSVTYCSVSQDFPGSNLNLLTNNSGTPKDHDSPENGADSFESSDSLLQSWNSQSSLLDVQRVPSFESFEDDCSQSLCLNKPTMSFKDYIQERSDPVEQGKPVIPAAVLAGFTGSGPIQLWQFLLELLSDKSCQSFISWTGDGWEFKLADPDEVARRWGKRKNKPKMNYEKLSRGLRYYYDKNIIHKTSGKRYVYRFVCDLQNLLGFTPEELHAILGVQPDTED
In outline: as §1

The next test deals with T11, SPDEF (Homo sapiens, UniProt O95238 1-335).
T11 sequence: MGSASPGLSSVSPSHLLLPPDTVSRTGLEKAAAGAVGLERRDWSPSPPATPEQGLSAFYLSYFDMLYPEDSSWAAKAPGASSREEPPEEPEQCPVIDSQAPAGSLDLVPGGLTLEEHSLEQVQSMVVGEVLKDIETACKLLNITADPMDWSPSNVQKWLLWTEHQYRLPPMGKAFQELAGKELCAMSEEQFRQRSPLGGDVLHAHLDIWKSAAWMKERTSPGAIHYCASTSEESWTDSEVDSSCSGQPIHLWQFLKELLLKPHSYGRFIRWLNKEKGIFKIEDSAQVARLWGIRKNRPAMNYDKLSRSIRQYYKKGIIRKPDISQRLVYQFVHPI
In outline:
as §1

The next test deals with T12, ETV7 (Homo sapiens, UniProt Q9Y603 1-341).
T12 sequence: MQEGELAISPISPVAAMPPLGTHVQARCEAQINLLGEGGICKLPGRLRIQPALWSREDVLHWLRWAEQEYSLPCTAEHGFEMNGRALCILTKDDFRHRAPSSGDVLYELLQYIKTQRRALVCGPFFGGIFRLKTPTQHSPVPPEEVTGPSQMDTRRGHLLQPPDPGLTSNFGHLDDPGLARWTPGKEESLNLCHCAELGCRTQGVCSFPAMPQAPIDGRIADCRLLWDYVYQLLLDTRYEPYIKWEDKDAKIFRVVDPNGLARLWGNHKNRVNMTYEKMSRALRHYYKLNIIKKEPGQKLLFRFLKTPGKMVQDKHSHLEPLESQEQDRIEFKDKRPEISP
The essentials: as §1

Another test concerns the target T13, ETV3 (Homo sapiens, UniProt P41162-2 1-143).
T13 sequence: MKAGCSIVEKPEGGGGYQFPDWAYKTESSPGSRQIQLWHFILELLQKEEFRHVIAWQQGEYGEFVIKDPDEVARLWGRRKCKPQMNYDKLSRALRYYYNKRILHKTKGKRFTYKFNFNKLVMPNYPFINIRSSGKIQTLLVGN
The essentials: as §1

The target of another test is ETV6 (Homo sapiens, UniProt P41212 1-452). In outline:
as §1

Chain of ELF4 (Q99607 whole entry): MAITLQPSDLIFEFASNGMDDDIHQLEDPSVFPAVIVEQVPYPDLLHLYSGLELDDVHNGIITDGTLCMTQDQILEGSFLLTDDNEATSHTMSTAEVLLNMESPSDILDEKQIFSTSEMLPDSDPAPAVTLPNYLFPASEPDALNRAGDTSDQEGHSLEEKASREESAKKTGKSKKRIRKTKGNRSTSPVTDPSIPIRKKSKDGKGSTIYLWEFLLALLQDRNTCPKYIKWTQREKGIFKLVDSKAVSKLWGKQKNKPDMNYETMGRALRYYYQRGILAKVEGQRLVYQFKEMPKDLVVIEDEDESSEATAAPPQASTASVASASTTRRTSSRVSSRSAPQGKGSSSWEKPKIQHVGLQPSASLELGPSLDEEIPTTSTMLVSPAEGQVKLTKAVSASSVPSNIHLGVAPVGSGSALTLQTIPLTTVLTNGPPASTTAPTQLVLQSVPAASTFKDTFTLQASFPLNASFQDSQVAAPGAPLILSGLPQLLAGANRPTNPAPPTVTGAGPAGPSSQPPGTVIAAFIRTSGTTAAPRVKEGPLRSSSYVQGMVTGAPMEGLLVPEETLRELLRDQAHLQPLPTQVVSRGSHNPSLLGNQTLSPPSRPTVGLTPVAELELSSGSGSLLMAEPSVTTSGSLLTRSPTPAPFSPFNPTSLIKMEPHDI
Chain of ETV5 (P41161 whole entry): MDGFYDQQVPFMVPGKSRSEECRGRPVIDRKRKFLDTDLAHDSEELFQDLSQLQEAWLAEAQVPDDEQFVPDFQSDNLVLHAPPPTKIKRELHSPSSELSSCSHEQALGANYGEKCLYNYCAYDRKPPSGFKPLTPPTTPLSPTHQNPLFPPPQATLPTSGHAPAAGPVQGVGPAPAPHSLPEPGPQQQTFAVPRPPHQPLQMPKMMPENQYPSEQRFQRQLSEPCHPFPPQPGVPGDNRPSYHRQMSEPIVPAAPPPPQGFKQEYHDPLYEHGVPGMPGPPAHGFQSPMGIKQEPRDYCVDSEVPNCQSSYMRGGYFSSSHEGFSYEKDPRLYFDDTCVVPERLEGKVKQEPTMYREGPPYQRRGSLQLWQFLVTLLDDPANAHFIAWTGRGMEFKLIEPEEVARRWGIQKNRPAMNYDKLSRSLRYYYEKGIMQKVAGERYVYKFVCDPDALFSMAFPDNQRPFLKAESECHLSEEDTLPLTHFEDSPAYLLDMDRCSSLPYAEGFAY
Chain of SPIB (Q01892 whole entry): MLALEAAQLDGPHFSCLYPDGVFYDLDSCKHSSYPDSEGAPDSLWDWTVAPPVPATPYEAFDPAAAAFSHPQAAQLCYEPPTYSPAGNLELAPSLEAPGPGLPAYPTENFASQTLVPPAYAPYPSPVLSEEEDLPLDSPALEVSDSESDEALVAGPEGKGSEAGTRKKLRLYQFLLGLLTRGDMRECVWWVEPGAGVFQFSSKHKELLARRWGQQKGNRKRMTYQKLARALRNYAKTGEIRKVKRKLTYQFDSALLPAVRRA
Chain of ELF1 (P32519 whole entry): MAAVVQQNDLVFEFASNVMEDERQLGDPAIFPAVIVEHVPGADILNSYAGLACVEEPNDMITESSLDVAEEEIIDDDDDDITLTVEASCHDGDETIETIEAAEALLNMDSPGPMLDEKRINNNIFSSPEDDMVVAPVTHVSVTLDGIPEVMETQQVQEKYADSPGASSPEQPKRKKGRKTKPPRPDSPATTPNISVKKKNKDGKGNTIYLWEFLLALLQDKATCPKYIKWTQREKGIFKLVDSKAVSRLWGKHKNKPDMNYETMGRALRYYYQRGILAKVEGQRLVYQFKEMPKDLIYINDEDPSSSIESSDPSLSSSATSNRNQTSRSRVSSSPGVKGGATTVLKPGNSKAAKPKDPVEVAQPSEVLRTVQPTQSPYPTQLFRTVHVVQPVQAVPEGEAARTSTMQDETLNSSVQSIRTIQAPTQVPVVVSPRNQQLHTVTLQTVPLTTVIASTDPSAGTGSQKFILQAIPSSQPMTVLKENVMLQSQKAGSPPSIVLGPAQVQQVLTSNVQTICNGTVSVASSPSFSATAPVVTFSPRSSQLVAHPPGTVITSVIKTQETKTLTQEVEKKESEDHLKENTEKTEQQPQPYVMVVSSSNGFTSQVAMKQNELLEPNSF
Chain of ETV6 (P41212 whole entry): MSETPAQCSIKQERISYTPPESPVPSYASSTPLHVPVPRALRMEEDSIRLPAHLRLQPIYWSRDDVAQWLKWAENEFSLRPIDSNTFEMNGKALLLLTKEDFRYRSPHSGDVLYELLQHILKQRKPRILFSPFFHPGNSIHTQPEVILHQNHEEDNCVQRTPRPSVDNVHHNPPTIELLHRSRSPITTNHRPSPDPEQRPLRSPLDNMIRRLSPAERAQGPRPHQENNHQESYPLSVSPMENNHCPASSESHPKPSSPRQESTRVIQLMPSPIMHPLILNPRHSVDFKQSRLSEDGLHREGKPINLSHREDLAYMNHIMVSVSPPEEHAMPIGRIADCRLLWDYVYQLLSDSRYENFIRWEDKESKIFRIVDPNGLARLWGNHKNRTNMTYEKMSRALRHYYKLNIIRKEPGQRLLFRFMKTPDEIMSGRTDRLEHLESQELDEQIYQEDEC

In the case of ACGCTC, the binding signal with GABPA is 1.05 fold enrichment (6-mer frequency, TF over GST control); in the test with ERG it was 1.01 fold enrichment (6-mer frequency, TF over GST control); with ELF1, 1.07 fold enrichment (6-mer frequency, TF over GST control); with ETV5, 1.01 fold enrichment (6-mer frequency, TF over GST control); with SPIC, 1 fold enrichment (6-mer frequency, TF over GST control); in the test with ELF4 it was 1.08 fold enrichment (6-mer frequency, TF over GST control). Also, in the test with ELK4, the binding signal is 1.01 fold enrichment (6-mer frequency, TF over GST control).
In the case of GCCCCG, the binding signal with ELK1 is 1.07 fold enrichment (6-mer frequency, TF over GST control); with ERG, 1.06 fold enrichment (6-mer frequency, TF over GST control); with EHF, 1.01 fold enrichment (6-mer frequency, TF over GST control); with SPIB, 1.16 fold enrichment (6-mer frequency, TF over GST control); with ETV5 it was 1.02 fold enrichment (6-mer frequency, TF over GST control); with SPIC, 1.13 fold enrichment (6-mer frequency, TF over GST control). For the same sequence, the binding signal in the test with ELF4 is 1.09 fold enrichment (6-mer frequency, TF over GST control); with ELK4 it was 1.13 fold enrichment (6-mer frequency, TF over GST control); with ELF3, 1.08 fold enrichment (6-mer frequency, TF over GST control); with ERF, 1 fold enrichment (6-mer frequency, TF over GST control); in the test with ETV3L, 1.03 fold enrichment (6-mer frequency, TF over GST control); with ETS2, 1.02 fold enrichment (6-mer frequency, TF over GST control). Further, the binding signal is 1.01 fold enrichment (6-mer frequency, TF over GST control) in the test with SPDEF; 1.06 fold enrichment (6-mer frequency, TF over GST control) with ETV7; 1.15 fold enrichment (6-mer frequency, TF over GST control) with ETV3; 1.09 fold enrichment (6-mer frequency, TF over GST control) with ETV6.

These data come from paper PMC7862700, “An all-to-all approach to the identification of sequence-specific readers for epigenetic DNA modifications on cytosine”.
